# Measurements reported in PubChem BioAssay (Tox21).
# Results filed as inconclusive are left out. Entries that show only a call come without a potency. Unmarked numbers belong to inactive results. Active and inactive are the calls of the source. Calls come from the whole dose curve; as a rule, active = well fitted activation curve with a large enough effect in the repeat runs; inconclusive = weak or mixed curves; inactive = flat fitted curve, though single readings scatter.
# Test: Caspase-3/7 induction in HepG2 cells by small molecules, qHTS assay (AID 1346978); note: nearly all actives have a fitted effect of over 15% in size
# Conditions: HepG2 caspase-3/7 activation, Caspase-Glo luminescence, 17 h; series mostly up to 92.4 µM
# Source text: National Center for Advancing Translational Sciences [NCATS] NIH Chemical Genomics Center [NCGC] U.S. Environmental Protection Agency [EPA] National Institutes of Environmental Health Sciences [NIEHS] National Toxicology Program [NTP] Assay overview: Apoptosis is a process of programmed cell death and plays a central role in the development of multicellular organisms. It is a highly regulated process and induces cell death by activating caspases, which are the members of cysteine aspartic acid-specific protease (caspase) family. Caspases involved in apoptosis are classified by their mechanism of action as initiator caspases (caspase-2, -8, -9 and -10) and executioner caspases (caspase-3, -6, and -7). Inhibition of apoptosis results in number of cancers, autoimmune diseases, inflammatory diseases and viral infection. To identify small molecule compounds that induce apoptosis, a homogeneous, luminescent Caspase-Glo 3/7 assay was used. Wild type HepG2 cells were used to screen Tox21 libraries for identifying caspase-3/7 activity inducers.
# Assay Protocol Summary: HepG2 cells were dispensed at 2,000 per well in 5uL of culture medium into white solid bottom 1536-well plates (Corning Life Sciences, Corning, NY) using a Multidrop Combi (Thermo Scientific, Waltham, MA) dispenser. The assay plates were incubated at 37 C and 5% CO2 for 5hr, and then 23nL of compounds dissolved in DMSO and positive control were transferred using a Pintool station (Wako, San Diego, CA). The assay plates were incubated at 37C and 5% CO2 for 17hr. For caspase-3/7 activity read, 4uL of Caspase-Glo 3/7 reagent (Promega Corporation, Madison, WI) was added to each well of the assay plates using Flying Reagent Dispenser (FRD, Aurora Discovery, San Diego, CA) and incubated the assay plates at room temperature for 30min. The luminescence signal was quantified using a ViewLux plate reader (Perkin Elmer, Shelton, CT).
Compound,Potency,caspase activation
CCCCCCCCCC/C=C/C#N,inactive,
CCN(O)CC,inactive,
O=C(O)C(=O)Cc1c[nH]c2ccccc12,inactive,
CCC(=O)c1ccc2c(c1)N(CCCN(C)C)c1ccccc1S2,inactive,
CCCCN1C[C@H](O)[C@@H](O)[C@H](O)[C@H]1CO,inactive,
CNCCC(Oc1ccccc1OC)c1ccccc1 (stereo not given),inactive,
O=C(Cl)c1cccc([N+](=O)[O-])c1,inactive,
C[C@@H](N)C(=O)O,inactive,
C[C@@H]1CN(c2c(F)c(F)c3c(=O)c(C(=O)O)cn(C4CC4)c3c2F)C[C@H](C)N1,,-1.23% [at 19 µM]
CN1CCN(C2=Nc3ccccc3Oc3ccc(Cl)cc32)CC1,inactive,
COC(=O)/C=C(/C)N,inactive,
CC(C)C1=CC2=CC[C@@H]3[C@](C)(CCC[C@@]3(C)C(=O)O)[C@H]2CC1,inactive,
CC(=O)O[C@H]1CC[C@@]2(C)C(=CC[C@@H]3[C@@H]2CC[C@]2(C)C(C(C)=O)=CC[C@@H]32)C1,inactive,
CCCCCCCOC(=O)CCC,inactive,
Cc1nc(N)nc(N)c1-c1ccc(Cl)c(Cl)c1,inactive,
NC1=NCC2c3ccccc3Cc3ccccc3N12 (stereo not given),inactive,
CCC(=O)Nc1ccc(O)cc1,inactive,
OCc1ccccc1O,inactive,
CCOc1ccc(OCC)c(Cl)c1,inactive,
Clc1cccc(-c2cc(Cl)cc(Cl)c2)c1,inactive,

Compound,Potency,caspase activation
COC(=O)C(C)O (stereo not given),inactive,
CO[Si](C)(C)OC,inactive,
COC(=O)N[C@H](C(=O)N[C@@H](Cc1ccccc1)[C@@H](O)CN(Cc1ccc(-c2ccccn2)cc1)NC(=O)[C@@H](NC(=O)OC)C(C)(C)C)C(C)(C)C,inactive,
CC(=O)OC(C)OC(C)=O,inactive,
CC(C)CC(=O)OCc1ccccc1,inactive,
Cc1ncc(CO)c(CN)c1O,inactive,
O=Cc1ccc(O)c(O)c1O,inactive,
CCCCNC(=S)NCCCC,inactive,
CCCCCCC,inactive,
COc1ccccc1N1CCN(CCCNc2cc(=O)n(C)c(=O)n2C)CC1,inactive,
Cc1ccc([N+](=O)[O-])cc1Cl,inactive,
CCCCC(CC)COC(=O)COc1cc(Cl)c(Cl)cc1Cl (stereo not given),inactive,
CCOC(=O)C1CC(=O)C(=C(O)C2CC2)C(=O)C1 (stereo not given),inactive,
CCCCCCCCc1ccc(S(=O)(=O)O)cc1,inactive,
CC(C)OC(C)C,inactive,
CCOC(=O)NCCC[Si](OCC)(OCC)OCC,inactive,
CN(C)C(=O)NC1(c2ccccc2)CCN(CCC[C@]2(c3ccc(Cl)c(Cl)c3)CCCN(C(=O)c3ccccc3)C2)CC1,,1.95% [at 19 µM]
O=S(=O)(O)C(F)(F)F,inactive,
CCCOCCC,inactive,
O=Cc1ccc(F)c(Br)c1,inactive,
